# From PubChem BioAssay AID488890 (Southern Research Specialized Biocontainment Screening …, 2010)
# The whole screen tested about 320,000 compounds, of which about 1,300 (0.41%) were called active. Roughly 3% stayed inconclusive and do not appear here. No rule for the calls is given here. These entries were drawn from the full list. Entries with a potency or affinity are not part of this list.
# Assay: growth inhibition of non-replicating M. tuberculosis (AID 488890);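 also: plate controls were DMSO cells for no effect and high antibiotic wells for full effect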
# Settings: Mycobacterium tuberculosis non-replicating, at 25 µM, stronger effect = higher value
row,Compound,inhibition [%]
1,Cc1cc(C(=O)CN2C(=O)C(=O)N(Cc3ccco3)C2=O)c(C)n1CCc1ccccc1,54.3
2,Cc1ccnc(NC(=O)COc2ccc3oc4c(c3c2)CCCC4)c1,76.9
3,Cc1cccc(NC(=O)COc2ccc3oc4c(c3c2)CCCC4)n1,75.9
4,COc1ccc(CNC(=O)Nc2ccc([N+](=O)[O-])cc2)cc1,-6.85
5,O=C(NCCCn1ccnc1)c1ccc(Cl)c(S(=O)(=O)N2CCOCC2)c1,2.9
6,C/C(CC(=O)Nc1cccnc1)=N\NC(=O)C(=O)Nc1cccc(C)c1,6.84
7,CCOCCn1ccc2c(OCC(=O)Nc3ccccc3F)cccc2c1=O,4.93
8,COc1cccc(OCCNC(=O)c2cccc(OC)c2)c1,7.64
9,O=C(NCCOc1ccccc1)c1cc(C(=O)NCCOc2ccccc2)cc([N+](=O)[O-])c1,-6.28
10,COc1cccc(OCCNC(=O)c2ccc(C)cc2)c1,37.6
11,Cc1ccc(OCCNC(=O)c2cccc(C)c2)cc1,49.8
12,CCCN(C(=O)c1ccco1)c1nnc(-c2ccccc2C)s1,72.7
13,COc1cc(C(=O)N[C@H](C(=O)NC2CCCCCC2)C(C)C)cc(OC)c1OC,2.31
14,O=C(COC(=O)c1cc(Cl)ccc1O)Nc1ccc2c(c1)OCCO2,71.7
15,O=C(COC(=O)c1cc(Br)ccc1O)Nc1ccc2c(c1)OCCO2,76.5
16,Cc1ccc(C(=O)OCC(=O)Nc2ccc3c(c2)OCO3)c(O)c1,-15.4
17,O=C(COC(=O)c1cccnc1Cl)c1ccc2c(c1)OCCO2,5.13
18,CC1=C(C(=O)OCc2ccccc2)C(c2ccc([N+](=O)[O-])cc2)NC(=O)N1 (stereo unspecified),8.66
19,Cc1ccc(-n2cc3c(=O)n(C)c(=O)n(C)c3c2)cc1C,13.7
20,COc1cc2[nH]c(=S)nc(NCc3cccs3)c2cc1OC,-37
21,CCOC(=O)c1ccc(NC(=O)CCC(=O)OC)cc1,3.53
22,COC(=O)c1ccc(NC(=O)NS(=O)(=O)c2ccc(C)cc2)cc1,16.8
23,CCOC(=O)CC(=O)Nc1ccc(C)cc1,60.5

row,Compound,inhibition [%]
1,CCOC(=O)c1ccc(S(=O)(=O)NNS(=O)(=O)c2ccc(C)cc2)cc1,3.23
2,COC(=O)C(C)NC(=O)c1ccc(C(C)(C)C)cc1 (stereo unspecified),-13.9
3,Cc1oc(-c2ccccc2F)nc1CS(=O)(=O)CC(=O)NCCCc1ccccc1,-19.5
4,Cc1ccc(C(C)NC(=O)c2ccco2)cc1 (stereo unspecified),71.4
5,CCC(=O)C1CCCN(C(=O)CCc2nnc(-c3ccc4c(c3)OCO4)o2)C1 (stereo unspecified),-3.37
6,O=C(O)c1ccccc1N=N/C(=N/Nc1cc(S(=O)(=O)O)ccc1O)c1ccccc1,-12.5
7,Oc1ccccc1N=N/C(=N/Nc1ccccc1O)c1ccccc1,22.9
8,CC(=O)OC(C(=O)NC1CCCCC1)c1ccncc1 (stereo unspecified),-2.68
9,CSC1=NSC2=NC(=O)/C(=C/c3coc4ccccc4c3=O)C(=N)N12,-10.1
10,CSC1=NSC2=NC(=O)/C(=C\c3coc4ccccc4c3=O)C(=N)N12,-4.28
11,CCOc1ccc(Nc2ccc(N3C(=O)CCC3=O)cc2[N+](=O)[O-])cc1,7.14
12,Cc1sc(NC(=O)c2cccc(N3C(=O)CCC3=O)c2)nc1-c1ccccc1,-5.52
13,CCN(CC)S(=O)(=O)c1cccc(-c2nnc(SCC(=O)NC)n2N)c1,-7.59
14,Cc1ccc(N/C=C/C(=O)c2cccs2)cc1C,35.6
15,Cc1ccc(NC(=O)COC(=O)CCC(=O)c2cccs2)cc1,69
16,COc1ccc(NC(=O)CCC(=O)c2cccs2)c(OC)c1,-6.26
17,COc1ccc(NC(=O)CCC(=O)c2cccs2)cc1Cl,1.43
18,Cc1ccc(NC(=O)COC(=O)CCC(=O)c2cccs2)cc1C,59.8
19,Cc1ccc(NC(=O)CCC(=O)c2cccs2)cc1,8.3
20,COc1cc(NC(=O)C/C(C)=N/NC(=O)c2ccccn2)c(OC)cc1Cl,69.5
21,COc1cc(NC(=O)C/C(C)=N/NC(=O)c2cccc(O)c2)c(OC)cc1Cl,45.4
22,O=C(CSc1n[nH]c(-c2ccc(S(=O)(=O)NC3CCCCC3)cc2)n1)N1CCCC1,12.1
23,O=C(CCc1nc2ccccc2c(=O)[nH]1)NCCN1C(=O)S/C(=C\c2ccccc2Cl)C1=O,7.97

row,Compound,inhibition [%]
1,O=c1c2ccccc2n(Cc2cccc(F)c2)c(=O)n1C1CCCC1,7.83
2,CC(C)C[C@@H](CN(N=O)[C@@H](Cc1ccccc1)CN(C)N=O)N(CCc1ccccc1)N=O,1.78
3,CCOc1ccc(N2C(=O)CC(NC3CCCCNC3=O)C2=O)cc1 (stereo unspecified),61.4
4,Cc1ccccc1NC(=O)Nc1ccccn1,1.67
5,COc1ccc(-c2cc(C(F)(F)F)nc(-n3ccnc3C)n2)cc1,31
6,O=C(COC(=O)CNS(=O)(=O)c1ccc(Br)cc1Cl)NC1CC1,-8.59
7,Cc1ccc(NC(=O)Cc2cccs2)cc1Cl,13.4
8,O=C(CCC(=O)c1cccs1)NCc1ccc(Cl)cc1,3.45
9,Cc1ccc(NC(=O)CCC(=O)c2cccs2)cc1F,14.5
10,O=C(Nc1ccc(Cl)cc1)c1cccs1,76.6
11,O=c1c2ccccc2ncn1CCCSc1ccc(Cl)cc1,72.5
12,O=C(c1ccccc1CCc1ccccc1)N1CCCC1,7.78
13,CCC(=O)Nc1ccc(Br)cn1,8.41
14,CCCCC(=O)Nc1ccc(Br)cn1,6.83
15,CCN(C(=O)COC(=O)c1cc([N+](=O)[O-])ccc1N1CCOCC1)C1CCS(=O)(=O)C1 (stereo unspecified),-18.3
16,CC1CCc2c(nc3nc[nH]n3c2=O)C1 (stereo unspecified),14.7
17,Cc1nc2nc3c(c(=O)n2[nH]1)CCC3,-0.78
18,Cc1cccc(NC(=S)NCC(c2cccnc2)N2CCOCC2)c1C (stereo unspecified),-1.94
19,CCOc1ccc(N2C(=O)CC(N(CCc3ccc(OC)c(OC)c3)C(=O)/C=C/C(=O)O)C2=O)cc1 (stereo unspecified),16.4
20,COc1cc(/C=C2/SC(=O)NC2=O)ccc1OC(=O)c1ccco1,-7.07
21,COc1cc(/C=C2/SC(=S)N(C)C2=O)ccc1OC(=O)c1ccco1,31.5
22,COc1cc(/C=C2/C(=O)NN(c3cccc(C)c3)C2=O)cc([N+](=O)[O-])c1O,10.2
23,COc1ccc(/C=C2/C(=O)N(c3ccccc3)N=C2C)cc1Br,1.11

row,Compound,inhibition [%]
1,COC(=O)c1ccc(N2NC(=O)/C(=C/c3ccc(OC)c(OC)c3)C2=O)cc1,14.3
2,COc1cc(/C=C2/C(=O)NN(c3ccc(Cl)cc3)C2=O)cc(OC)c1O,21.1
3,CCOC(=O)COc1ccc(/C=C2/C(=O)NN(c3ccc(F)cc3)C2=O)cc1OC,79.2
4,COc1ccc(/C=C2/C(=O)N(c3ccccc3)N=C2C)cc1OC,1.07
5,CC1CCCN(CCCNC(=O)c2ccc(CS(=O)(=O)c3c(Cl)cccc3Cl)o2)C1 (stereo unspecified),0.97
6,C/C(=N\NC(=O)c1ccccc1NC(=O)c1ccc(Cl)cc1)c1ccncc1,14.5
7,Cn1nc(C(=O)N2CCN(S(=O)(=O)/C=C/c3ccccc3)CC2)c2ccccc2c1=O,1.67
8,CCC1C2Cn3c(nc4ccccc43)C1N(C)O2 (stereo unspecified),-9.29
9,CC1(C)CC(=O)C(C=NCCN2CCN(C(=O)CCl)CC2)=C(O)C1,28.9
10,CCOC(=O)c1sc(C)c(C(=O)NCCCN2CCOCC2)c1N,-1.46
11,COc1cc(CC(=O)OCC(=O)Nc2ccc(Cl)c(S(=O)(=O)N(C)C)c2)cc(OC)c1OC,16.7
12,Cc1ncc(CO)c(CNc2ccc(Oc3ccccc3)cc2)c1O,41.9
13,O=C(NCC1CCCO1)c1cc2c(s1)CCCC2 (stereo unspecified),5.26
14,CCC1CCc2sc(C(=O)NNC(=S)NCC3CCCO3)cc2C1 (stereo unspecified),23.3
15,CCC1CCc2sc(C(=O)NCc3ccccn3)cc2C1 (stereo unspecified),75.2
16,CC1CCc2sc(C(=O)NNC(=O)c3ccncc3)cc2C1 (stereo unspecified),71.2
17,CCOc1ccc(NC(=O)CCC(=O)NNC(=O)COc2ccc(C)cc2)cc1,-22.8
18,CCOC(=O)c1c(C)[nH]c(C)c1C(=O)CSc1nncs1,-5.38
19,Cc1[nH]ccc(=O)c1OCC(=O)O,-4.62
20,COc1ccc(S(=O)(=O)N2CCN(c3ccc4nnc(-c5ccc(F)cc5)n4n3)CC2)cc1,24
21,CNC[C@H]1Oc2c(NS(=O)(=O)c3ccccc3)cccc2C(=O)N([C@H](C)CO)C[C@@H]1C,-8.41
22,CN(C(=O)CN1C(=O)S/C(=C\c2ccc(F)cc2)C1=O)C1CCS(=O)(=O)C1 (stereo unspecified),-4.74
23,COc1ccccc1CNC(=O)COc1ccccc1C,10

row,Compound,inhibition [%]
1,Cc1occc1C(=O)N=Nc1c(O)[nH]c2ccc(Br)cc12,-11.3
2,N=C(N)N=Nc1c(O)[nH]c2ccc(Br)cc12,46
3,O=C(Nc1ccc(Br)c(Br)c1)C1CCCO1 (stereo unspecified),40.5
4,O=[N+]([O-])c1cccc(-c2ccc(CN3CCN(c4ccccc4)CC3)o2)c1,36.7
5,O=[N+]([O-])c1ccc(N2CCN(Cc3ccc(Br)o3)CC2)cc1,78.8
6,O=[N+]([O-])c1cc2c(cc1CN1CCN(c3ccc(F)cc3)CC1)OCO2,12.8
7,Clc1ccc(N2CCN(Cc3ccco3)CC2)cc1,69.8
8,O=[N+]([O-])c1ccc(CN2CCN(c3ccc([N+](=O)[O-])cc3)CC2)cc1,73.8
9,O=[N+]([O-])c1ccc(N2CCN(c3ccc(F)cc3)CC2)cc1,24.2
10,O=[N+]([O-])c1ccccc1-c1ccc(CN2CCN(c3ccccc3)CC2)o1,36.3
11,Clc1ccc(N2CCN(Cc3ccc(Br)o3)CC2)cc1,75.9
12,Cc1cc(C)cc(NC(=O)Cn2c(=O)oc3cc(S(=O)(=O)N4CC(C)CC(C)C4)ccc32)c1 (stereo unspecified),12.4
13,COc1ccc(N/C(=N\c2nc(C)cc(C)n2)NC(C)=O)cc1OC,-5.13
14,COC(/C=C/Nc1ccc(C)c(C)c1)=C(C#N)C#N,-13.9
15,COc1cccc(CNCC(O)(c2ccc(Cl)cc2)c2ccc(Cl)cc2)c1,31.2
16,Cc1ccc(C(=O)N(Cc2ccccc2)C(C)(C)C)cc1C,14
17,CC(=O)Nc1ccc(NC(=O)CSc2nnc(-c3ccc4c(c3)OCO4)o2)cc1,14.8
18,CCCC(c1nnnn1CCc1ccccc1)N1CCC(C(N)=O)CC1 (stereo unspecified),8.84
19,O=C(N/N=C/c1cccnc1)c1cccc(NC(=O)c2ccccc2Cl)c1,-2.18
